Screens: PubChem, National Center for Advancing Translational Sciences (NCATS)
IL1B secr inh = qHTS for Inhibitors of Inflammasome Signaling: IL-1-beta AlphaLISA Primary Screen; hit rate 4.7% among 360,000; THP-1 LPS/ATP IL-1B secretion, AlphaLISA, 16 h; active compounds read low; activity change, % at 57.5 µM; in the data active means activity change below about -50%; inconclusive means mostly about -30% to -49%
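Secreted IL-1B measured by AlphaLISA bead assay after 16 h compound exposure of THP-1 cells; compounds (final up to 57.5 uM) added 1 h before LPS (250 ng/mL) and ATP (1.25 mM) stimulation; lower signal means less secretion.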
uPA surface inh = qHTS for Inhibitors of Cell Surface uPA Generation. hit rate 0.31% among 330,000. AID 540303, 2011. cell surface uPA generation assay, qHTS. Potency, µM (top dose mostly 38.3 µM), without a hit: at the top dose activity change, negative = inhibition, usual class: inhibitors; active means well fitted inhibition curve with a large enough effect; inconclusive means small, poorly fitted or top-dose-only effect; inactive means no such curve, though single readings can be large or run the other way; tested in mouse RAW 264.7 cells; further: potency means the concentration at half of the fitted maximal effect; nearly all actives have a fitted effect of over 55% in size
HT1080NT lethal = qHTS for induction of synthetic lethality in tumor cells producing 2HG: qHTS for the HT-1080-NT fibrosarcoma cell line; HT-1080-NT fibrosarcoma viability, CellTiter-Glo ATP luminescence, 48 h; Potency, µM (top dose mostly 46.1 µM), for inactives: top-dose activity, negative = less viability, usual class: cytotoxic; hit rate 1.6% among 360,000;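 further: NT is the 2HG producing partner of a matched IDH1 knockdown line; potency means the concentration at half of the fitted maximal effect; 0% = DMSO-treated cells and -100% = media-only wells without cells; nearly all actives have a fitted effect of over 55% in size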
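Viability of the 2HG-overproducing fibrosarcoma line after 48 hours of compound exposure at 37 degrees C was determined by luminescence with CellTiter-Glo, and concentration-effect curves were then fitted and categorized.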
DT40 TDP1 CPT = qHTS for Inhibitors of human tyrosyl-DNA phosphodiesterase 1 (TDP1): qHTS in cells in presence of CPT. chicken DT40 Tdp1-/-;hTDP1 cells + 20 nM CPT, ATP luminescence, 48 h. AID 686979, 2013. Potency, µM (titrated, usually from 46.2 µM), for the others: at the top dose activity change, negative = growth inhibition, hits mostly inhibitors. hit rate 12% among 420,000; further: potency means the concentration at half of the fitted maximal effect; nearly all actives have a fitted effect of over 55% in size
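Chicken DT40 Tdp1-/- cells stably complemented with human TDP1 were seeded at 400 cells/well in medium containing 20 nM camptothecin, exposed to pin-transferred compounds, and grown at 37 °C for at least 48 hr. Viability was read as ATP luminescence.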
TDP1 cell noCPT = qHTS for Inhibitors of human tyrosyl-DNA phosphodiesterase 1 (TDP1): qHTS in cells in absence of CPT; DT40 Tdp1-/- hTDP1 cells, no CPT, ATP luminescence, 48 h; AID 686978, 2013; Potency, µM (series often up to 46.2 µM), without a hit: at the top dose activity change, negative = growth inhibition, most hits filed as inhibitors; hit rate 15% among 420,000; further: potency means the concentration at half of the fitted maximal effect; nearly all actives have a fitted effect of over 55% in size
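Camptothecin absent (DMSO only). Human TDP1-complemented DT40 knockout cells, 400 cells/well, 37 °C for minimum 48 hr; ATP measured via CellTiter-Glo, 30 min dark incubation, luminescence.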
HT1080 IDH1KD tx = qHTS for induction of synthetic lethality in tumor cells producing 2HG: qHTS for the HT-1080-IDH1KD cell line. HT-1080 IDH1 knockdown viability, ATP luminescence, 48 h. AID 686971, 2013. Potency, µM (doses to about 46.1 µM), for the others: at the top dose activity, negative = toxicity, actives largely listed as cytotoxic. hit rate 2% among 360,000;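 further: potency means the concentration at half of the fitted maximal effect; 0% = DMSO wells and -100% = cell-free medium wells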
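Viability of IDH1-knockdown HT-1080 fibrosarcoma cells was assessed by CellTiter-Glo after 48 h at 37 °C with titrated compound; concentration-effect curves were classified by fit quality and response size.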
* hit, by the source's call; ? = inconclusive; . = no result given. Sampled rows, rich in hits. Any-hit rate of the full collection: about 19%. Unless noted, the call rests on the fitted dose curve; in most records, active means well fitted curve in the direction sought with a large enough effect; inconclusive means small, poorly fitted or top-dose-only effect, or another doubt; inactive means no such curve, though single readings can be large; an effect the other way counts as inactive or inconclusive. Unless noted, on the % scale 0 is the no-effect control and ±100 the full control effect.

SMILES | IL1B secr inh | uPA surface inh | HT1080NT lethal | DT40 TDP1 CPT | TDP1 cell noCPT | HT1080 IDH1KD tx
COc1ccc2oc(C(=O)Nc3ccccn3)c(C)c2c1 | -10 | -14% | -24% | ? | -23% | -19%
COc1ccc(F)cc1-c1cc(C(=O)NC2CCCCC2)[nH]n1 | -9 | . | ? | -9% | -11% | 21%
CCc1nc2ccc(C(=O)Nc3cccc(OCC(=O)N(C)C)c3)cn2c1N(CCC(C)C)CCN(C)C | ? | . | -15% | 0% | -14% | -19%
CN(C(=O)CCc1ccccc1F)C1CCCN(Cc2ccccc2F)C1 (configuration not stated) | -9 | 1% | 0% | 18µM* | 16µM* | -10%
N#Cc1nc(COc2ccccc2)oc1N1CCC(Cc2ccccc2)CC1 | -55* | 8% | -4% | ? | ? | 0%
COC(=O)c1nc2n(n1)C(c1cccc(Cl)c1)C1=C(CCCC1=O)N2 (configuration not stated) | -2 | -5% | -8% | -24% | -13% | 4%
COC(=O)[C@@]12CCCCN1[C@H](c1ccc(-c3cccc(Cl)c3)cc1)[C@@H]1C(=O)N(C)C(=O)[C@@H]12 | ? | 19% | 20% | 21µM* | 13µM* | 20%
CCCCNC(=O)C1(C)CCCCCN1Cc1cccc2c(OC)cc(C(=O)OCC)cc12 (configuration not stated) | -17 | . | ? | ? | 13µM* | ?
CCCCCCC(=O)N(O)C1CC(=O)N(c2ccc(Cl)cc2)C1=O (configuration not stated) | -51* | -6% | 2% | 2.3µM* | 2.9µM* | -1%
COc1ccc(C(=O)NCC(c2ccc3c(c2)OCO3)N2CCOCC2)cc1OC (configuration not stated) | . | . | . | -23% | ? | .
Cc1cccc(C)c1NC(=O)CS(=O)(=O)c1nc(-c2ccc(Cl)cc2)cn1-c1ccccc1 | . | . | . | 9.2µM* | 16µM* | .
COCC(C)n1c(SCC(=O)NC(=O)NCc2ccccc2)nc2ccccc2c1=O (configuration not stated) | -3 | -5% | -8% | -20% | -29% | -15%
CCN(CC)S(=O)(=O)c1cc(NC(=O)CN2C(=O)NC3(CCCc4ccccc43)C2=O)ccc1C (configuration not stated) | ? | 0% | -15% | 23µM* | ? | -17%
Cc1cc(C)c(CN2CCN(C(=O)CC[C@H]3O[C@@H](n4ccc(=O)[nH]c4=O)[C@H](O)[C@@H]3O)CC2)c(C)c1 | -12 | . | -3% | -10% | ? | -5%
O=C1Nc2ccc(Cl)cc2/C1=C/C1CC=CCC1 (configuration not stated) | -90* | -6% | ? | ? | ? | ?
CCOc1ccc(CCn2c3c(c(=O)[nH]c2=O)C(NC(=O)c2ccccc2)(C(F)(F)F)C(=O)N3)cc1OCC (configuration not stated) | . | . | . | -6% | 1% | .
Cc1cccc(Cn2cc3c(=O)n(CC(=O)Nc4cccc(C)c4C)nc-3c3cc(F)ccc32)c1 | . | . | . | -2% | -25% | .
Cc1ccc2c(c1)C(c1ccccc1)N(C(=O)c1ccc3c(c1)OCO3)CC(=O)N2 (configuration not stated) | 17 | 1% | -7% | ? | ? | -2%
COc1ccc(/C=N/Nc2nc(C)cc(-c3ccccc3)n2)cc1OC | ? | -2% | -27% | -124% | ? | -24%
CCC1CCCCN1CCCNC(=O)c1cn(CC)c2ccc(S(=O)(=O)N(C)C3CCCCC3)cc2c1=O (configuration not stated) | ? | ? | -1% | ? | 21µM* | -15%
COc1ccc(C=C2C(=O)c3ccccc3C2=O)cc1O | 5 | -1% | 3% | 0% | 0% | -1%
CC(OC(=O)CCNS(=O)(=O)c1ccc(Cl)cc1)C(=O)N(C)Cc1ccccc1 (configuration not stated) | 9 | . | 1% | ? | ? | 0%
O=C([C@H]1O[C@@H](n2ccc(=O)[nH]c2=O)[C@H](O)[C@@H]1O)N1CCC(F)(F)CC1 | 20 | . | ? | 0% | 5% | 17%
CCC(=O)OCCNc1cc(Sc2nc3ccccc3s2)c2nonc2c1[N+](=O)[O-] | -14 | . | -58% | 1.6µM* | 2.1µM* | 2.8µM*
O=C(Nc1nnc(-c2ccco2)o1)c1ccc(S(=O)(=O)N2CCCCC2)cc1 | 7 | . | -14% | 21µM* | 13µM* | -19%
